From ChEMBL document CHEMBL1961873, “Compounds: GSK PKIS; Assays: Nanosyn kinase panel” (2012)

What was measured:
[1] = target: T1, Muscle, skeletal receptor tyrosine-protein kinase (Homo sapiens) (UniProt O15146); details: at 1 µM;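 also: reported value is the mean percent inhibition of MuSK kinase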
T1 sequence (whole entry): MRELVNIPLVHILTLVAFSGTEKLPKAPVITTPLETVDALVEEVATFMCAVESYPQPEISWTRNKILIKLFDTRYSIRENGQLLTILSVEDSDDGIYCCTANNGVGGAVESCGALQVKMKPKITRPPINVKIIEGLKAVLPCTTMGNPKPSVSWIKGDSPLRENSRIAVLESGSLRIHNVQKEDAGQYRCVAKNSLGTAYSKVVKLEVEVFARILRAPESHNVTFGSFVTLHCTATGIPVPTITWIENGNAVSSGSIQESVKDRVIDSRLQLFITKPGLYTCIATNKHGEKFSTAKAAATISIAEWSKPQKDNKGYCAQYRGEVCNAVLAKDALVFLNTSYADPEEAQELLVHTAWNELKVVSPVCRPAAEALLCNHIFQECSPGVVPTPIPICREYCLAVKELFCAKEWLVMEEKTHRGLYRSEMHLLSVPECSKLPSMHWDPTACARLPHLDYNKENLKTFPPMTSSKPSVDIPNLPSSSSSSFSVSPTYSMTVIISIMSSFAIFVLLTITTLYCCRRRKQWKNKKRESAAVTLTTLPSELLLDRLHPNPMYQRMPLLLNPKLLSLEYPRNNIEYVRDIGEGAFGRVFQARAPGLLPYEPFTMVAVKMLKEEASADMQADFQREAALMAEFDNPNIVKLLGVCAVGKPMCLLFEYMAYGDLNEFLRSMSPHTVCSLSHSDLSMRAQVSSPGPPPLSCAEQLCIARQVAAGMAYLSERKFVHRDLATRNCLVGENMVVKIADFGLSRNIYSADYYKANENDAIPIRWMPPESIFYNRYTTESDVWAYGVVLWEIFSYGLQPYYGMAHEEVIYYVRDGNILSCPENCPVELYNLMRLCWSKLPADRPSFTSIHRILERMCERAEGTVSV

[2] = target: Platelet-derived growth factor receptor alpha (Homo sapiens) (UniProt P16234); details: at 0.1 µM
Chain of Platelet-derived growth factor receptor alpha (Homo sapiens) (P16234 whole entry): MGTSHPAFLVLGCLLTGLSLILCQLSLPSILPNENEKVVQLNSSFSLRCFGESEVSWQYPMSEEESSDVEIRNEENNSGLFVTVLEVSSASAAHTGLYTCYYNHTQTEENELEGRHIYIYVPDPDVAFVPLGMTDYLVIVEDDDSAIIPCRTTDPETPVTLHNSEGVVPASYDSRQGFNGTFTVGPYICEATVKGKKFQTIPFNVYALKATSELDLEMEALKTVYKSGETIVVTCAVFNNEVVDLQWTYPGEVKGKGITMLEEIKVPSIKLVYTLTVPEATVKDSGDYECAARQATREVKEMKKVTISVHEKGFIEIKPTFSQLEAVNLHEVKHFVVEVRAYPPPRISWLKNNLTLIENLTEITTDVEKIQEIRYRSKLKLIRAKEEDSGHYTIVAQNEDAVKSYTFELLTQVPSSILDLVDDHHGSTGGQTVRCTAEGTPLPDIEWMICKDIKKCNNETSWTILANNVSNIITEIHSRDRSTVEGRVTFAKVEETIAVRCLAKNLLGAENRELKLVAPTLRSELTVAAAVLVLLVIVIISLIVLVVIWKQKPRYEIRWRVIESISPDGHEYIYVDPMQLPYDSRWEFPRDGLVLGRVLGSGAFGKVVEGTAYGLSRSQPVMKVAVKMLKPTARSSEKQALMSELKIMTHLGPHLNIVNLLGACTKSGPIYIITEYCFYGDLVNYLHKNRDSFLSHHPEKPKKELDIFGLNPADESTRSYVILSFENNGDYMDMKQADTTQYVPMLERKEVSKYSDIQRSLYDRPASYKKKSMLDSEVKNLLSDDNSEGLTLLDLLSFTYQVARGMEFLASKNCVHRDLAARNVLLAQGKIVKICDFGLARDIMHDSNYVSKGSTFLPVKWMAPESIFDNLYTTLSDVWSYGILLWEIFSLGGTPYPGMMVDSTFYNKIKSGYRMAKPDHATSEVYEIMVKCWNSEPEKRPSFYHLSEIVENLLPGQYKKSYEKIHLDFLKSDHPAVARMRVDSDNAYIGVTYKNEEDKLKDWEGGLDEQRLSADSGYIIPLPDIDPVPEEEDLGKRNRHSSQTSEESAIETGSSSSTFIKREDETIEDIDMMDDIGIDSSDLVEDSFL

[3] = target: Platelet-derived growth factor receptor alpha (Homo sapiens) (UniProt P16234); details: at 1 µM
[4] = tested on: Platelet-derived growth factor receptor alpha (Homo sapiens), P16234 [D842V]; details: at 0.1 µM
Chain of Platelet-derived growth factor receptor alpha (Homo sapiens), P16234 [D842V] (P16234 whole entry D842V): as the sequence (P16234 whole entry) above, with D842V counted along it

[5] = tested on: Platelet-derived growth factor receptor alpha (Homo sapiens), P16234 [D842V]; details: at 1 µM
[6] = tested on: Platelet-derived growth factor receptor alpha (Homo sapiens), P16234 [T674I]; details: at 0.1 µM
Chain of Platelet-derived growth factor receptor alpha (Homo sapiens), P16234 [T674I] (P16234 whole entry T674I): as the sequence (P16234 whole entry) above, with T674I counted along it

[7] = tested on: Platelet-derived growth factor receptor alpha (Homo sapiens), P16234 [T674I]; details: at 1 µM
[8] = tested on: Platelet-derived growth factor receptor alpha (Homo sapiens), P16234 [V561D]; details: at 0.1 µM
Chain of Platelet-derived growth factor receptor alpha (Homo sapiens), P16234 [V561D] (P16234 whole entry V561D): as the sequence (P16234 whole entry) above, with V561D counted along it

[9] = tested on: Platelet-derived growth factor receptor alpha (Homo sapiens), P16234 [V561D]; details: at 1 µM
[10] = target: Platelet-derived growth factor receptor beta (Homo sapiens) (UniProt P09619); details: at 0.1 µM;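 also: reported value is the mean percent inhibition of the kinase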
Chain of Platelet-derived growth factor receptor beta (Homo sapiens) (P09619 whole entry): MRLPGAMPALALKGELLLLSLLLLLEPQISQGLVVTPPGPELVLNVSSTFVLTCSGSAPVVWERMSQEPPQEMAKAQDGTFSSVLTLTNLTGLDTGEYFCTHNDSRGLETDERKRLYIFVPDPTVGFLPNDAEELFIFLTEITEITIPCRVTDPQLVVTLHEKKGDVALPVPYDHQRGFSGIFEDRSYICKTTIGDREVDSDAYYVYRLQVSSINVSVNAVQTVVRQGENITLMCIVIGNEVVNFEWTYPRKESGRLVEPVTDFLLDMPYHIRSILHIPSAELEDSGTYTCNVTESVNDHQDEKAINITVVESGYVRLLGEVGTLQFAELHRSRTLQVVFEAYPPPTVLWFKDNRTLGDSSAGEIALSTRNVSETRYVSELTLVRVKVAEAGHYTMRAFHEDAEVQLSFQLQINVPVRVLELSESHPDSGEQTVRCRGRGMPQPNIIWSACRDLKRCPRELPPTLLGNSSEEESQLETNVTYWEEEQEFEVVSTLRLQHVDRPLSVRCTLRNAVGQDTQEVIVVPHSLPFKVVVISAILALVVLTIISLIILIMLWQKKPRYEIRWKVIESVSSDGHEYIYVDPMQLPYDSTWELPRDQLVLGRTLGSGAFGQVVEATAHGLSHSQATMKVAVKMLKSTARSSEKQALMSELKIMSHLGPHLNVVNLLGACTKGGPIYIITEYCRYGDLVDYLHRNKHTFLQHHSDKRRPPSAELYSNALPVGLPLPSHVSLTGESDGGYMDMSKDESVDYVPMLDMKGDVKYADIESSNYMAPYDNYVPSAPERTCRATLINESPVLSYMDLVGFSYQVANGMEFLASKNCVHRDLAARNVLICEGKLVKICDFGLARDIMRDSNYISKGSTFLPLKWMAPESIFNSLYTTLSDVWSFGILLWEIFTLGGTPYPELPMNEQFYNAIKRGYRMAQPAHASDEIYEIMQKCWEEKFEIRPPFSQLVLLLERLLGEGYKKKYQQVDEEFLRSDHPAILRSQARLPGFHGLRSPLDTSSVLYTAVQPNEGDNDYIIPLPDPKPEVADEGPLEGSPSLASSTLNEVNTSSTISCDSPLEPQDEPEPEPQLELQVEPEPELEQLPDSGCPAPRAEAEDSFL

SMILES	inhibition [1] [%]	inhibition [2] [%]	inhibition [3] [%]	inhibition [4] [%]	inhibition [5] [%]	inhibition [6] [%]	inhibition [7] [%]	inhibition [8] [%]	inhibition [9] [%]	inhibition [10] [%]
CN1CCC(n2cnc(-c3ccc(F)cc3)c2-c2ccnc(Nc3ccccc3)n2)CC1	2.15	8.81	22.1	4.56	18.6	5.9	5.98	5.65	15.5	7.67
COC(=O)c1sc(-n2cnc3cc(OC)c(OC)cc32)cc1OCc1ccccc1C(F)(F)F	48.1	26.1	66.3	18	66.5	9.67	44.6	22.2	70.6	14.9
CCn1cc(-c2ccnc3[nH]ccc23)c(-c2cccc(NC(=O)Nc3ccc(OCc4ccccc4)cc3)c2)n1	-5.2	1.29	7.03	1.41	2.72	0.5	1.13	-0.44	1.14	2.04
Nc1ncc(-c2cccc(S(N)(=O)=O)c2)c2scc(-c3ccc(F)c(Cl)c3)c12	1.44	18.9	72.1	7.66	42.4	4.52	10.5	36.8	78.1	14.8
Nc1nc(-c2ccc(F)cc2)c(-c2ccc3ncccc3n2)s1	7.29	16.9	51.7	14.4	61.6	9.38	11.5	13.2	49.5	10.9
CC(=O)Nc1cccc(C#Cc2cncnc2Nc2ccc(OCc3cccc(F)c3)c(Cl)c2)c1	6.82	8.71	15.1	1.39	1.82	5.24	1.24	-4.05	4.74	3.29
NS(=O)(=O)c1ccc(Nc2ncc(-c3ccccc3)o2)cc1	12.4	7.81	34.8	1.5	10.2	14.4	65.1	25.7	50.5	12
O=S(=O)(CCNCc1ccc(-c2ccc3ncnc(Nc4ccc(OCc5cccc(F)c5)c(Cl)c4)c3c2)o1)c1ccccc1	5.15	11.9	19	3.35	6.47	7.8	12.8	3.09	8.1	5.51
Cc1ccc2c(-c3ccnc(Nc4ccccc4)n3)c(-c3ccc(F)cc3)nn2n1	4.61	14.8	47.9	8.2	46.6	4.09	4.32	11.6	59.1	22.5
Cc1ccc(O)cc1Nc1ccnc2cc(-c3ccccn3)ccc12	5.77	67.2	89.5	81.4	96.2	7.02	6.98	70.4	105	53.4
CC1=C(C(=O)Nc2cc(Cl)c3[nH]ncc3c2)C(c2ccc(C(F)(F)F)cc2)CC(=O)N1 (stereo not given)	9.6	4.87	8.87	2.44	4.3	5.17	7.54	4.08	4.27	0.58
COC(=O)Nc1nc2ccc(S(=O)(=O)c3ccc(NC(=O)Nc4cc(C(F)(F)F)ccc4F)cc3)cc2[nH]1	4.85	2.65	4.3	3.19	0.61	3.85	2.62	2.98	3.2	5.73
CCOc1ccc2c(-c3ccnc(Nc4cccc(C(F)(F)F)c4)n3)cnn2n1	1.27	9.61	27.3	2.8	10.2	3.74	9.48	2.96	15.9	7.67
COc1ccc(-c2nn3ncccc3c2-c2ccnc(Nc3ccc4c(c3)OCCO4)n2)cc1	-1.95	6.34	29.6	0.81	11.7	4.01	15.3	6.6	39.6	4.03
CCCN1CCC(c2ccc(Nc3nc(Nc4cc(F)ccc4C(N)=O)c4cc[nH]c4n3)c(OC)c2)CC1	15	8.78	46.5	6.28	43.8	4.13	9.42	8.22	36.4	10.4
CCCN(CCS(C)(=O)=O)Cc1ccc(-c2ccc3ncnc(Nc4ccc(OCc5cccc(F)c5)c(Cl)c4)c3c2)o1	2.34	7.21	16.2	3.62	5.72	4.68	4.67	2.84	7.4	3.14
c1ccc(-c2nc3n(c2-c2ccc4c(c2)OCO4)CCC3)nc1	2.2	3.23	7.15	3.87	2.04	2.77	2.15	2.48	2.33	3.66

SMILES	inhibition [1] [%]	inhibition [2] [%]	inhibition [3] [%]	inhibition [4] [%]	inhibition [5] [%]	inhibition [6] [%]	inhibition [7] [%]	inhibition [8] [%]	inhibition [9] [%]	inhibition [10] [%]
CC(=O)NCc1cccc(C#Cc2cncnc2Nc2ccc(OCc3cccc(F)c3)c(Cl)c2)c1	3.72	0.56	6.14	1.48	1.63	2.23	3.66	5.19	2.8	0.9
NC(=O)c1sc(-n2cnc3ccc(C(F)(F)F)cc32)cc1OCc1ccccc1Br	2.38	4.59	11	1.61	5.02	5.32	5.62	3.53	4.84	-1.07
CCNC(=O)O[C@H]1CN[C@H](C#Cc2cc3ncnc(Nc4ccc(OCc5cccc(F)c5)c(Cl)c4)c3s2)C1	3.77	5.36	8.44	1.55	1.32	4.01	3.06	1.45	1.92	2.77
COc1cccc(-n2ncc3c(N/N=C/c4ccc(F)cc4)ncnc32)c1	9.49	15.8	42.1	9.48	45.4	9.07	29.6	8.4	37.1	12.8
Fc1ccc(-c2cc(-c3c[nH]nc3-c3ccccn3)ccn2)cc1	-0.34	5.93	19.8	4.02	21.2	5.49	10.1	4.91	11.8	3.85
Cc1cccc2c1NC(=O)/C2=N\Nc1ccc(S(N)(=O)=O)cc1	5.17	7.81	17.4	0.21	8.1	3.33	7.27	13.4	41.3	2.52
CS(=O)(=O)CCNCc1coc(-c2ccc3ncnc(Nc4ccc(OCc5ccccc5)cc4)c3c2)c1	4.59	7.28	11.5	3.71	4.82	3.65	6.58	3.61	12.8	3.03
COc1cc(/C=N/Nc2ncnc3[nH]ncc23)ccc1O	22.6	27.3	72.4	28.4	80.8	3.77	16.5	25	76.3	21.9
CN(C)CCOc1ccc(-c2nc(-c3ccncc3)c(-c3ccc4c(c3)CC/C4=N\O)[nH]2)cc1	3.72	8.1	15.9	0.79	3.47	3.47	8.38	2.97	5.35	4.84
COc1ccc(CNC(=O)c2ccc(-c3cc(-c4nnc(C)o4)ccc3C)cc2)cc1	-7.05	12.6	16.5	3.66	3.96	5.1	6.47	7.3	4.07	8.68
Cc1cccc(Nc2ncc(-c3ccccc3)o2)c1	5.58	7.16	29.9	1.63	5.43	7.94	50.3	22.5	48.7	7.93
Nc1nc(-c2cccc(Cl)c2)c(-c2ccc3ncccc3n2)s1	2.14	8.04	28.3	8.3	40.8	5.77	9.67	9.61	26.7	5.64
Fc1ccc(-c2nn3ccccc3c2-c2ccncc2)cc1	3.5	1.93	5.44	1.99	5.38	3.28	1.29	1.28	5.89	0.58
COc1cc(N2CCN(C(C)C)CC2)ccc1Nc1nc(Nc2ccc(F)cc2C(N)=O)c2cc[nH]c2n1	13.2	3.76	31.1	1.57	21.6	1.91	5.04	1.82	21.8	5.8
Fc1ccc(-c2nn3ncccc3c2-c2ccnc(Nc3ccc4c(c3)OCCO4)n2)cc1	3.55	15.1	54.8	12.1	56.1	5.87	17.9	21.9	72	29.3
O=C(Nc1n[nH]c2cc(-c3ccc(F)cc3)ccc12)C1CC1	4.55	4.52	14.6	4.21	12.9	3.24	8.33	4.41	13.2	2.29
